A word on the AC50: it is the midpoint of the concentration-response curve, whichever way the signal moves.

Test [1] can be described thus: ATG_XTT_Cytotoxicity: Cytotoxicity Assessment in the Attagene TRANS-FACTORIAL HepG2 Assay (AID 2283584).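 As to AC50: XTT signal for cell number as viability in transfected HepG2 cells; cells exposed to compound for 24 h before reading; active means loss of viability signal versus DMSO baseline.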 In a few lines:
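24 h chemical exposure of reporter-transfected HepG2; XTT signal loss vs DMSO indicates cytotoxicity.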

Test [2] can be described thus: TOX21_p53_BLA_p2_viability: Viability Assessment in the Tox21 HCT-116 p53 Agonism Beta-lactamase Assay, Phase 2 (AID 2283591).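 Also: compound exposure lasted 16 h at 37 °C; actives lower the ATP signal meaning cytotoxicity.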 In a few lines:
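HCT116 p53-bla cells, 4000/well, dosed after 5 h plating (217-fold dilution of DMSO stocks) and incubated 16 h at 37C. Viability taken as cellular ATP by CellTiter-Glo luminescence after 30 min RT; signal loss marks cytotoxicity.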

The target in test [3] is Cellular tumor antigen p53 (Homo sapiens) (UniProt P04637). In words: TOX21_p53_BLA_p2_ratio: Tox21 HCT-116 p53 Agonism Beta-lactamase Assay, Ratio, Phase 2 (AID 2283592). Summed up: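 DMSO-normalized, positive-direction endpoint derived from the 460 nm/530 nm FRET ratio in HCT116 p53 beta-lactamase reporter cells exposed 16 h at 37C and loaded with CCF4-AM for 2 h.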
Test [4] in a line: TOX21_p53_BLA_p3_viability: Viability Assessment in the Tox21 HCT-116 p53 Agonism Beta-lactamase Assay, Phase 3 (AID 2283593).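 Also: cells exposed to compound for 16 h before reading.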 In a few lines: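 HCT116 cells, 4000/well, dosed 5 h after plating by pin transfer (217-fold dilution from DMSO stock) and incubated 16 h at 37C, 5% CO2. Viability read as ATP luminescence with CellTiter-Glo after 30 min at room temperature.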
Test [5] has as its target Cellular tumor antigen p53 (Homo sapiens) (UniProt P04637). In words: TOX21_p53_BLA_p3_ratio: Tox21 HCT-116 p53 Agonism Beta-lactamase Assay, Ratio, Phase 3 (AID 2283596). In a few lines:
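Cells were seeded at 4000/well, rested 5 h at 37C, then dosed with DMSO compound solutions (217-fold dilution) for 16 h. CCF4-AM substrate was loaded for 2 h at room temperature, and the 460/530 nm emission ratio was fitted for gain of signal versus DMSO.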

A short description of test [6]: TOX21_p53_BLA_p4_viability: Viability Assessment in the Tox21 HCT-116 p53 Agonism Beta-lactamase Assay, Phase 4 (AID 2283597).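 Also: hits lower the luminescence signal meaning cytotoxicity.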 In a few lines: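 In this multiplexed secondary endpoint, HCT116 cells (4000 per well, compound at 5 h, 16 h treatment) received CellTiter-Glo after the beta-lactamase read. Luminescence after 30 min RT reflects ATP, and falling signal marks cytotoxicity.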

Test [7] can be described thus: TOX21_p53_BLA_p5_viability: Viability Assessment in the Tox21 HCT-116 p53 Agonism Beta-lactamase Assay, Phase 5 (AID 2283600). In a few lines: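 Here cell health was gauged by ATP levels in wells holding 4000 cells, each treated 16 h with DMSO-delivered compounds at 217-fold dilution; reduced luminescence marked toxicity.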
The target of test [8] is Cellular tumor antigen p53 (Homo sapiens) (UniProt P04637). In words: TOX21_p53_BLA_p5_ratio: Tox21 HCT-116 p53 Agonism Beta-lactamase Assay, Ratio, Phase 5 (AID 2283599). Summed up:
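HCT-116 p53-bla cells (4000/well) plated 5 h, dosed with compound (217-fold DMSO dilution) for 16 h at 37 C; CCF4-AM substrate 2 h at room temperature. Activity is the 460/530 nm emission ratio (405 nm excitation), fitted in gain-of-signal direction versus DMSO.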

Test [9] has the same target. Kind of test: TOX21_p53_BLA_p4_ratio: Tox21 HCT-116 p53 Agonism Beta-lactamase Assay, Ratio, Phase 4 (AID 2283601). Summed up: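 HCT-116 p53 beta-lactamase reporter cells (4000/well) preincubated 5 h, then compound (217-fold dilution of DMSO stock) for 16 h at 37C. CCF4-AM substrate added 2 h at room temperature; 460/530 nm emission ratio fitted upward versus DMSO.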

Several values for one entry are separate records, joined by “and”; a condition that tells them apart may be missing. Identical values can stand only once. Inconclusive results are not listed. A structure can be active in one record and inactive in another. Activity calls are given as the source filed them. The calls were made as follows: active = hit-call score of the fitted dose curve at least 0.9, where 1 is the maximum; inconclusive = response in the unintended direction; inactive = score below 0.9.

Cellular tumor antigen p53 (Homo sapiens), sequence (P04637 whole entry, looked up): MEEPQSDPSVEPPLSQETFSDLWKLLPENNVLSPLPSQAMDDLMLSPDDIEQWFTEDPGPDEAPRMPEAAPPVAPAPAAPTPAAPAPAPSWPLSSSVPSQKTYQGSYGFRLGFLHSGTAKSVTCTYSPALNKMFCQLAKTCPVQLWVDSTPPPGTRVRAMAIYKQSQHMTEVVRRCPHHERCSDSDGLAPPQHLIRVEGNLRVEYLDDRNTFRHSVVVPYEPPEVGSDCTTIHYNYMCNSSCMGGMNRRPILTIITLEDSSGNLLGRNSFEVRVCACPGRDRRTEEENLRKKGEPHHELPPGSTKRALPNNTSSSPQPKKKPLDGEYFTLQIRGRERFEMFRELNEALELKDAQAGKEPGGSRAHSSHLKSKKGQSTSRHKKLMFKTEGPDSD

For `CCCCCCCCCCCCN(C)C`, the compound was called inactive in test [1], in test [2], in [3], in test [4], in test [5] and in test [6]. Besides, the compound was classed as inactive in test [7].
For the compound `O=C(O)COc1ccc(Cl)cc1`, the outcome in test [1], in test [2], in test [4], in test [5], in test [6] and in test [8] was inactive.
For `O=C(O)c1cc(I)cc(I)c1I`, the call in test [1], in [2], in [3], in test [4], in [6] and in test [7] was inactive. Besides, the result in test [9] was inactive.
As for `O=[N+]([O-])c1ccc(Cl)c([N+](=O)[O-])c1`, the AC50 is 20.2 µM (active) in [1]; 45.5 µM (active) and 39.7 µM (active) in test [2]; 86.3 µM (active) and 41.1 µM (active) in test [4]; 71.9 µM (active) and 42.9 µM (active) in test [6]; 32.3 µM (active) and 74.9 µM (active) in test [8]; 44 µM (active) and 44.4 µM (active) in test [7]. In addition, in test [9], the AC50 is 22.7 µM (active). Also, the result in test [5] and in test [9] was inactive.
On to `CC1(C)[C@H](C(=O)O[C@H](C#N)c2cccc(Oc3ccccc3)c2)[C@@H]1/C=C(\Cl)C(F)(F)F`, for which the outcome in [1], in [2], in test [4], in test [8] and in test [9] was inactive.
Turning to `CCCCCCCCCCCCCl`, the result in test [1], in test [2], in test [4], in [5], in test [6] and in test [7] was inactive. Moreover, the outcome in test [9] was inactive.
Consider `CCOP(=S)(OCC)SCSc1cc(Cl)ccc1Cl`, for which the result in [1], in test [2], in test [4] and in [7] was inactive.
As for `Cc1cc(C(F)(C(F)(F)F)C(F)(F)F)ccc1NC(=O)c1cccc(I)c1C(=O)NC(C)(C)CS(C)(=O)=O`, the compound was called inactive in test [1], in test [3], in test [4], in test [5], in test [6] and in test [8]. In test [7], the outcome was inactive. Further, the AC50 in test [9] was 56.9 µM (active).
As to `Brc1ccc(Br)cc1`, the outcome in [1], in [3], in [4], in test [5], in test [6] and in test [8] was inactive. Moreover, the result in test [7] and in [9] was inactive.
Consider `O=C(NC(=O)c1c(F)cccc1F)Nc1cc(Cl)c(OC(F)(F)C(F)C(F)(F)F)cc1Cl` (stereo unspecified), for which the compound was called inactive in test [1], in test [3], in [4], in test [5], in test [6] and in [8]. In addition, the outcome in test [7] and in [9] was inactive.
`ClCCCCl`: the outcome in test [1], in test [3], in [4], in test [6], in test [8] and in [7] was inactive.
With `CCCCN(CCCCO)N=O`, the outcome in test [1], in [2], in test [4], in test [6] and in test [7] was inactive.
Consider `CCNc1nc(NCC)nc(SC)n1`, for which the compound was called inactive in [1], in [3], in test [4], in [5], in [6] and in [8]. Further, in [7], the outcome was inactive.
For the compound `COc1ccc(N)cc1`, the compound was called inactive in test [1], in [2], in [6], in test [8], in test [7] and in [9].
Take `Clc1ccc(C(Cl)(Cl)Cl)cn1`: the call in test [1], in test [2], in test [4], in test [6], in test [8] and in test [7] was inactive.
In the case of `O=C(Nc1ccc(Br)cc1)c1cc(Br)cc(Br)c1O`, the result in test [1], in test [7] and in test [9] was inactive. For the same compound, the AC50 was 1.15 µM (active) and 272 nM (active) and 3.12 µM (active) in test [3]; 1.12 µM (active) and 641 nM (active) and 1.79 µM (active) in test [4]; 255 nM (active) and 198 nM (active) and 1.8 µM (active) in [5]; 1.33 µM (active) and 417 nM (active) and 2.76 µM (active) in test [6]; 1.11 µM (active) and 782 nM (active) and 7.78 µM (active) in [8]; 9.14 µM (active) in [7]. In addition, the AC50 in test [9] is 1.11 µM (active) and 589 nM (active).
For `C[CH2][Hg][S]c1ccccc1C(=O)O`, the compound was classed as inactive in test [1] and in [3]. Also, the AC50 in test [3] was 2.74 µM (active); in test [4], 46.1 µM (active) and 6.74 µM (active); in test [5], 221 nM (active) and 970 nM (active); in [6], 41.7 µM (active) and 5.78 µM (active); in [8] it was 350 nM (active) and 3 µM (active); in test [7], 46.1 µM (active) and 7.05 µM (active). Also, the AC50 in [9] is 46.1 µM (active) and 34.6 µM (active).
In the case of `O=S(=O)(c1ccc(Cl)cc1)c1cc(Cl)c(Cl)cc1Cl`, the compound was called inactive in test [1], in [2], in test [4], in [5], in test [8] and in test [7]. Moreover, the result in [9] was inactive.
As for `O=c1[nH]c2ccccc2n1C1CCN(CCCC(c2ccc(F)cc2)c2ccc(F)cc2)CC1`, the AC50 is 18.1 µM (active) in [1]; 39.4 µM (active) in [3]; 67.5 µM (active) and 35.3 µM (active) in test [4]; 83.6 µM (active) and 43.4 µM (active) in [5]; 14.6 µM (active) and 11.3 µM (active) in test [6]; 84.6 µM (active) and 43.2 µM (active) in test [8]. Further, the AC50 in test [7] was 75.5 µM (active) and 31.9 µM (active); in test [9] it was 19.8 µM (active). In addition, the outcome in test [3] and in test [9] was inactive.
With `CCCCCCCCBr`, the compound was classed as inactive in test [1], in test [3], in test [5], in [8] and in test [7].
In the case of `C=CCCl`, the call in test [1], in test [3], in test [4], in [5] and in test [8] was inactive.
In the case of `Cc1cc(Cl)ccc1O`, the compound was classed as inactive in test [1], in test [3], in test [5], in [6], in test [8] and in [9].

Values taken from PubChem BioAssay (EPA / NIEHS).
